Outcome and AC50 data for three compounds are collected here from PubChem BioAssay (EPA / NIEHS).

Several values for one entry are separate records, joined by “and”; a condition that tells them apart may be missing. Equal entries are not always repeated. Results filed as inconclusive are left out. Activity calls are given as the source filed them. How the source made its calls, unless noted: active means hit-call score of the fitted dose curve at least 0.9, where 1 is the maximum; inconclusive means response in the unintended direction; inactive means score below 0.9.

Experiment [1] has as its target Androgen receptor (Homo sapiens) (UniProt P10275). The experiment can be described thus: ATG_AR_TRANS: Attagene TRANS-FACTORIAL HepG2 Assay for human Androgen Receptor (AR) (AID 2282973). The note with it: HepG2 Attagene TRANS-FACTORIAL AR reporter transcription. Summed up:
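Steps: transfect HepG2 with multiple GAL4-UAS reporter transcription units (TRANS format, exogenous NR-Gal4 protein); dose 24 h; isolate RNA, reverse-transcribe, PCR-amplify, FAM-label, HpaI-digest; resolve by capillary electrophoresis. Positive direction vs DMSO.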

Experiment [2] has as its target Cytochrome P450 2C18 (Homo sapiens) (UniProt P33260). The experiment can be described thus: NVS_ADME_hCYP2C18: NovaScreen (NVS) CYP450-related Enzyme Activity (ADME) Assay for human CYP2C18 (AID 2283103; active means hit-call score of the fitted dose curve at least 0.9, where 1 is the maximum; inactive means score below 0.9). Put shortly: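 Enzyme activity measured by fluorescence 0.5 h after compound addition, using recombinant CYP2C18 and a specific substrate. Actives from duplicate 10 uM screening were retested in concentration series (top 20 uM); acetonitrile served as negative baseline.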

For experiment [3], the target named is rat CYP2D1, Cyp2d1 (gene 266684) (UniProt P10633). Put plainly: NVS_ADME_rCYP2D1: NovaScreen (NVS) CYP450-related Enzyme Activity (ADME) Assay for rat CYP2D1 (AID 2283122). Put shortly:
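Rat CYP2D1 enzyme activity measured by fluorescence intensity in a cell-free format, 0.75 h post-dosing, acetonitrile as negative control. Screening at 10 uM in duplicate, with actives followed in concentration series up to 20 uM.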

Experiment [4] concerns the target Bile acid receptor (Homo sapiens) (UniProt Q96RI1). Put plainly: NVS_NR_hFXR_Agonist: NovaScreen (NVS) Nuclear Receptor Binding Assay for human Farnesoid X Receptor Agonism (FXR) (AID 2283347). Summed up:
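Agonist-mode FXR assay read by time-resolved FRET 1 h after compound addition, using isolated human receptor protein without cells. Duplicate 25 uM single-point primary screen, concentration series for confirmed actives; DMSO as baseline.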

The nature of experiment [5]: CCTE_Harrill_HTTr_Apoptosis_PRF_DMEM_12hr: (Pilot) CCTE's 12-hour Apoptosis Assessment for the High-Throughput Transcriptomics (HTTr) Platform, in MCF-7 cells cultured in phenol red-free DMEM + 10% charcoal-stripped fetal bovine serum, Harrill Lab (AID 2283985; active means hit-call score of the fitted dose curve at least 0.9, where 1 is the maximum; inactive means score below 0.9). Put shortly:
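Caspase-3/7 activity by CellEvent Green high content imaging after 12 h compound exposure (eight concentrations) in MCF-7 grown in phenol red-free DMEM plus 10% charcoal-stripped serum; DMSO as baseline.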

Experiment [6] concerns the target human CYP4F12, CYP4F12 (gene 66002) (UniProt Q9HCS2). The experiment can be described thus: NVS_ADME_hCYP4F12: NovaScreen (NVS) CYP450-related Enzyme Activity (ADME) Assay for human CYP4F12 (AID 2283111). Summed up:
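Recombinant enzyme with a fluorescent substrate, signal read at 0.5 h post-dose; activity loss analysed relative to acetonitrile. Compounds first run in duplicate at 10 uM, with follow-up concentration-response testing of actives.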

For experiment [7], the target named is rat CYP2C12, Cyp2c12 (gene 25011) (UniProt P11510). Put plainly: NVS_ADME_rCYP2C12: NovaScreen (NVS) CYP450-related Enzyme Activity (ADME) Assay for rat CYP2C12 (AID 2283119). Put shortly:
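Fluorescent-substrate turnover by recombinant rat CYP2C12, measured at 0.5 h, normalized to acetonitrile vehicle. Chemicals screened first at a single 10 uM concentration in duplicate, with concentration series for actives.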

Experiment [8] deals with human Ephrin type-A Receptor 2 (EphA2), EPHA2 (gene 1969) (UniProt P29317). The experiment can be described thus: NVS_ENZ_hEphA2: NovaScreen (NVS) Enzymatic Assay for human Ephrin type-A Receptor 2 (EphA2) (AID 2283155). Put shortly: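 Enzyme activity of recombinant EphA2 read by fluorescence after mobility-shift separation, 1 h after dosing. Chemicals first tested at 25 uM (duplicate); those passing threshold run as concentration series, top 50 uM, single replicate, relative to DMSO.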

The target of experiment [9] is human Ephrin type-B Receptor 2 (EphB2), EPHB2 (gene 2048) (UniProt P29323). Put plainly: NVS_ENZ_hEphB2: NovaScreen (NVS) Enzymatic Assay for human Ephrin type-B Receptor 2 (EphB2) (AID 2283156). Summed up: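 Compounds were first tested in duplicate at 25 uM, with hits rerun singly in concentration series up to 50 uM. Enzyme activity on fluorescent substrate was read at 1 h by mobility-shift separation, scored as signal loss relative to DMSO.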

Experiment [10] concerns the target human Fibroblast Growth Factor Receptor 1 (FGFR1), FGFR1 (gene 2260) (UniProt P11362). The experiment can be described thus: NVS_ENZ_hFGFR1: NovaScreen (NVS) Enzymatic Assay for human Fibroblast Growth Factor Receptor 1 (FGFR1) (AID 2283159). Put shortly: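 Cell-free recombinant kinase with fluorescent substrate, product separated by electrophoretic mobility shift; read 1 hour after dosing, loss of signal relative to DMSO. Initial screen in duplicate at 25 uM, actives followed in concentration series.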

Experiment [11] addresses human Mitogen-Activated Protein Kinase 1 (MAPK 1), MAPK1 (gene 5594) (UniProt P28482). Put plainly: NVS_ENZ_hMAPK1: NovaScreen (NVS) Enzymatic Assay for human Mitogen-Activated Protein Kinase 1 (MAPK 1) (AID 2283175). Put shortly:
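Cell-free recombinant human MAPK1 enzymatic assay, fluorescence/electrophoretic mobility shift read at 1 h; loss of signal vs DMSO. Primary screen in duplicate at 25 uM; actives (e.g. ≥30% inhibition) run as concentration-response up to 50 uM.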

In experiment [12] the target is human p21 Activated Kinase 4 (PAK4), PAK4 (gene 10298) (UniProt O96013). Put plainly: NVS_ENZ_hPAK4: NovaScreen (NVS) Enzymatic Assay for human p21 Activated Kinase 4 (PAK4) (AID 2283189). Summed up:
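Extracted PAK4 enzyme activity read by fluorescence with mobility-shift separation 1 h after chemical addition. Duplicate single-concentration screen at 25 uM, DMSO as negative control.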

The target of experiment [13] is human Phosphatase and Tensin Homolog (PTEN), PTEN (gene 5728) (UniProt P60484). Put plainly: NVS_ENZ_hPTEN: NovaScreen (NVS) Enzymatic Assay for human Phosphatase and Tensin Homolog (PTEN) (AID 2283203). Put shortly:
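Loss of fluorescent product signal after mobility-shift separation reports PTEN activity, recombinant human enzyme, 1 h after compound addition. Single 25 uM duplicate screen, then concentration-response on actives; DMSO baseline.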

Experiment [14] has as its target human Protein Tyrosine Phosphatase Receptor Type C (PTPRC), PTPRC (gene 5788) (UniProt P08575). The experiment can be described thus: NVS_ENZ_hPTPRC: NovaScreen (NVS) Enzymatic Assay for human Protein Tyrosine Phosphatase Receptor Type C (PTPRC) (AID 2283212). Put shortly: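 Absorbance-based phosphatase activity of human PTPRC protein extracted from yeast was measured 1 h post-dosing. Compounds first tested at 25 uM in duplicate, then those passing threshold in singleton concentration series to 50 uM.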

In experiment [15] the target is human Tyrosine Protein Kinase Receptor Tie-2 (Tie2), TEK (gene 7010) (UniProt Q02763). Put plainly: NVS_ENZ_hTie2: NovaScreen (NVS) Enzymatic Assay for human Tyrosine Protein Kinase Receptor Tie-2 (Tie2) (AID 2283225). Summed up:
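Substrate and product were separated by mobility shift and detected by fluorescence after a 1-hour reaction with recombinant Tie2. Chemicals passing a 25 uM single-point screen were titrated to a maximum of 50 uM. Results were normalized to DMSO baseline.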

For experiment [16], the system named is rat Monoamine Oxidase, MAO-A, Peripheral (MAOAP), gene 29253. The experiment can be described thus: NVS_ENZ_rMAOAP: NovaScreen (NVS) Enzymatic Assay for rat Monoamine Oxidase, MAO-A, Peripheral (MAOAP) (AID 2283237). Put shortly:
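Scintillation counting tracked MAO-A activity in a cell-free rat liver mitochondrial membrane prep, read 1.17 hours after compound addition. Single-point duplicate testing at 25 uM preceded concentration-response follow-up; activity was fitted relative to DMSO.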

Experiment [17] addresses rat Oxytocin Receptor (OXT), Oxtr (gene 25342) (UniProt P70536). The experiment can be described thus: NVS_GPCR_rOXT: NovaScreen (NVS) G Protein-Coupled Receptor Assay for rat Oxytocin Receptor (OXT) (AID 2283330). Summed up:
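Binding to rat uterine membrane receptor was followed by scintillation counting of filter-trapped radioligand after 1 h. A 25 uM duplicate single-point screen preceded concentration series with a top of 50 uM. Signal loss was analysed relative to DMSO.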

The target of experiment [18] is Norway rat Vesicular Monoamine Transporter (VMAT2), neurotransmitter transporter, Slc18a2 (gene 25549) (UniProt Q01827). Put plainly: NVS_TR_rVMAT2: NovaScreen (NVS) Transporter Assay for Norway rat Vesicular Monoamine Transporter (VMAT2), neurotransmitter transporter (AID 2283376).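 Further: actives lower the bound radioligand signal below the DMSO level.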 Put shortly:
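Using rat forebrain membranes, specific radioligand binding to VMAT2 was measured by filtration and scintillation counting after 1 hour. Chemicals screened at 25 uM in duplicate, actives retested in concentration series, DMSO baseline.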

Experiment [19] is described as follows: ATG_M_32_XSP2: Attagene TRANS-FACTORIAL Multi-Species (XSP2) HepG2 Assay for M19 Transcription Factor (Internal Marker) (AID 2283826). Put shortly:
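Transfected HepG2 (multiplexed GAL4-UAS reporters), 24 h chemical exposure, 3 nM 6-alpha-fluorotestosterone + 1.5 nM norgestrel added. RNA → oligo(dT) RT → PCR → 6-FAM primer extension → HpaI cut → CE. Fitted upward vs DMSO.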

Sequence of rat CYP2C12, Cyp2c12 (gene 25011) (P11510 whole entry, looked up): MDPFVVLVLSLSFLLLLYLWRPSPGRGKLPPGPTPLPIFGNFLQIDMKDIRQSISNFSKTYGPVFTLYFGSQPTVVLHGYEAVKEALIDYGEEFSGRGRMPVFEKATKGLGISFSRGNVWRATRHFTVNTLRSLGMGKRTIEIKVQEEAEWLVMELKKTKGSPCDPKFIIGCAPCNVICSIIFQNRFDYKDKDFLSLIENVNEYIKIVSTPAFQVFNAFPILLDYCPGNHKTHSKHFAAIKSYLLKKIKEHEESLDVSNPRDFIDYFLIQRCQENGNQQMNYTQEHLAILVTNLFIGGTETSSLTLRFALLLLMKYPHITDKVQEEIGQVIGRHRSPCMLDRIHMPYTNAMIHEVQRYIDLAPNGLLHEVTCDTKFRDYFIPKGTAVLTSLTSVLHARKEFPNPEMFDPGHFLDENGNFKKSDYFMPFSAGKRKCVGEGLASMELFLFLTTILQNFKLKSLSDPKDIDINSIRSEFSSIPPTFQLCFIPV
Sequence of Norway rat Vesicular Monoamine Transporter (VMAT2), neurotransmitter transporter, Slc18a2 (gene 25549) (Q01827 whole entry, looked up): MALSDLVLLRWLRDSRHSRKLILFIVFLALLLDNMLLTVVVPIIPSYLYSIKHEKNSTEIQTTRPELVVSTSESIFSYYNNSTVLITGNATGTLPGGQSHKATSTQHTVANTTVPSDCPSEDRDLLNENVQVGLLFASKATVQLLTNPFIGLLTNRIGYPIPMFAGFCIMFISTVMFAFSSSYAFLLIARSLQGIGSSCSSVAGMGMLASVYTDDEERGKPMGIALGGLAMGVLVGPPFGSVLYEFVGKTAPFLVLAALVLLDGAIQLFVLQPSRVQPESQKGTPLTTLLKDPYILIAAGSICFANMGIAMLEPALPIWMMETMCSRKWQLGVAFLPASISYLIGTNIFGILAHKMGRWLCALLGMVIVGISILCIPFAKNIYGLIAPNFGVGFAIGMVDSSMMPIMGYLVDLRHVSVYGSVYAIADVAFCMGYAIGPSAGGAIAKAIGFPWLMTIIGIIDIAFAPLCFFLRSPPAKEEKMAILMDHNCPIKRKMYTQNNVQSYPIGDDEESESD
Sequence of Androgen receptor (Homo sapiens) (P10275 whole entry, looked up, the tested form may be a part): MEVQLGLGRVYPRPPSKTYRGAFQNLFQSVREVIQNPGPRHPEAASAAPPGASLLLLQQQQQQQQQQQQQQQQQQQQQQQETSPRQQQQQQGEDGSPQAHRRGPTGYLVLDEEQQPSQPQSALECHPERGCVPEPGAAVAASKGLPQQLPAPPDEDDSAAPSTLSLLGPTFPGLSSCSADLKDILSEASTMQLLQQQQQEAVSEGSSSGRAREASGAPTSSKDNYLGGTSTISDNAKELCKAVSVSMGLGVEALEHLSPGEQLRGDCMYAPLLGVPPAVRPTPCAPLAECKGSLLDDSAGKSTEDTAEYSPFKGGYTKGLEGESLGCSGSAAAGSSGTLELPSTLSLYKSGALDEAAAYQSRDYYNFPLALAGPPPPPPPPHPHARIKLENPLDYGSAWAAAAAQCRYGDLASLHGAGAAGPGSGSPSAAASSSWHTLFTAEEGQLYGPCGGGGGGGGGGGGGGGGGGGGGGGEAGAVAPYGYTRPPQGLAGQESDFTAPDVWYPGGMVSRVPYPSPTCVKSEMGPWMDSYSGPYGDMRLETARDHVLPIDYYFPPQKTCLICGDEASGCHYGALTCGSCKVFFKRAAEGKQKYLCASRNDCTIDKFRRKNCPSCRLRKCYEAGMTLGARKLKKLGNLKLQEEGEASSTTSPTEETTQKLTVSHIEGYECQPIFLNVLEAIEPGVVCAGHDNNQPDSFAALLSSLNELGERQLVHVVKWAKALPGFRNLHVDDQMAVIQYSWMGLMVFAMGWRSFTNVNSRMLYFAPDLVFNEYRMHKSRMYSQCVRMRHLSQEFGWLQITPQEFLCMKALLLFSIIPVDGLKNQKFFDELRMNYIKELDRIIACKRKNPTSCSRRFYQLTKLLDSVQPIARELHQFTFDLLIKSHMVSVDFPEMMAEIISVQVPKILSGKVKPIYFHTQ
Sequence of Cytochrome P450 2C18 (Homo sapiens) (P33260 whole entry, looked up): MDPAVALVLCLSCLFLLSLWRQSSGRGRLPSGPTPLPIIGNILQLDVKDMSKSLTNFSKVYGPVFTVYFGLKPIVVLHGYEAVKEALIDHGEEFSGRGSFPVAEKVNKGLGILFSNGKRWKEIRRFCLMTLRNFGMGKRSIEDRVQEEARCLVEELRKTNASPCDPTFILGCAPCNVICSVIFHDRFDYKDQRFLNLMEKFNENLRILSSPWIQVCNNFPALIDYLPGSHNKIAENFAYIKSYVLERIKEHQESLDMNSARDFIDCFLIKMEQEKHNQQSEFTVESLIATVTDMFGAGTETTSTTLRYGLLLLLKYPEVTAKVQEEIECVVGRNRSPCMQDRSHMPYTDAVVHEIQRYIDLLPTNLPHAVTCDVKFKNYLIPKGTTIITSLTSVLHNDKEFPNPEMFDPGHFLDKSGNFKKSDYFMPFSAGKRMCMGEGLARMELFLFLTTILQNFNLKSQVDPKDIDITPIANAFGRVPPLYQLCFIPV
Sequence of rat CYP2D1, Cyp2d1 (gene 266684) (P10633 whole entry, looked up): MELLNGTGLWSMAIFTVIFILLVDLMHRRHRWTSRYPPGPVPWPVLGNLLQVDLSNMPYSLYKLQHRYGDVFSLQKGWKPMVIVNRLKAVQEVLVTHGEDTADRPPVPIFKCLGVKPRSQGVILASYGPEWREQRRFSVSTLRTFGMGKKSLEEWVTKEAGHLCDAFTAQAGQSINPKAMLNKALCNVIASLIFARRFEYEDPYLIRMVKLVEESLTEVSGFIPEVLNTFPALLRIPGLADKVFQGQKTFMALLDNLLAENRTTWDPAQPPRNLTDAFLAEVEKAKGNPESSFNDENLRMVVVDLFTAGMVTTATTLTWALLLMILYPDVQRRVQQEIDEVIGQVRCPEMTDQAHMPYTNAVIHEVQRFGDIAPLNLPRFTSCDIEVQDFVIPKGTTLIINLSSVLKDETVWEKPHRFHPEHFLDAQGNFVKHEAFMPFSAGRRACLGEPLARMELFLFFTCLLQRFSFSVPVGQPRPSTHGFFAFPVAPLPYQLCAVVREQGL
Sequence of human Fibroblast Growth Factor Receptor 1 (FGFR1), FGFR1 (gene 2260) (P11362 whole entry, looked up): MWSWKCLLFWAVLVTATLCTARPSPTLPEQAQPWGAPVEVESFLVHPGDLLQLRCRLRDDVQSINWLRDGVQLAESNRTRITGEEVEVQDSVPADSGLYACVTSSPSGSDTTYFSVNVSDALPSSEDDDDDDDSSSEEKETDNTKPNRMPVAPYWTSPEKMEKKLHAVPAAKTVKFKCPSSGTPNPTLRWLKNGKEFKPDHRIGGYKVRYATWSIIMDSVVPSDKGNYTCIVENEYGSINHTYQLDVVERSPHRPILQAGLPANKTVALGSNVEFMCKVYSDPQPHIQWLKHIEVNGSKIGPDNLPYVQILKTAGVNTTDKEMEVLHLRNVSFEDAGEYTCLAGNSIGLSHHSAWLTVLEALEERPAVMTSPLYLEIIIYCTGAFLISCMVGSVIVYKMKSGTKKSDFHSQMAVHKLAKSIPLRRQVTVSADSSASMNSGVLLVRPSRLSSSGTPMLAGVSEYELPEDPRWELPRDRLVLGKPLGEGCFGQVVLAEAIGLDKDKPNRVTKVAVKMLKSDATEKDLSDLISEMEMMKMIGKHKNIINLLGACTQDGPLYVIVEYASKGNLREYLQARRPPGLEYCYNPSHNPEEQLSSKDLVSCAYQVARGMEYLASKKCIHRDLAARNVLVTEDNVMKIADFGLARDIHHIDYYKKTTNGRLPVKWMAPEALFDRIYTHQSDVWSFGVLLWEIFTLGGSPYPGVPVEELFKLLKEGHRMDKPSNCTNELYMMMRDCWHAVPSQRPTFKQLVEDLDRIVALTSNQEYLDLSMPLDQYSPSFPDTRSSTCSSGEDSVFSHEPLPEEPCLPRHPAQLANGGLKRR
Sequence of human p21 Activated Kinase 4 (PAK4), PAK4 (gene 10298) (O96013 whole entry, looked up): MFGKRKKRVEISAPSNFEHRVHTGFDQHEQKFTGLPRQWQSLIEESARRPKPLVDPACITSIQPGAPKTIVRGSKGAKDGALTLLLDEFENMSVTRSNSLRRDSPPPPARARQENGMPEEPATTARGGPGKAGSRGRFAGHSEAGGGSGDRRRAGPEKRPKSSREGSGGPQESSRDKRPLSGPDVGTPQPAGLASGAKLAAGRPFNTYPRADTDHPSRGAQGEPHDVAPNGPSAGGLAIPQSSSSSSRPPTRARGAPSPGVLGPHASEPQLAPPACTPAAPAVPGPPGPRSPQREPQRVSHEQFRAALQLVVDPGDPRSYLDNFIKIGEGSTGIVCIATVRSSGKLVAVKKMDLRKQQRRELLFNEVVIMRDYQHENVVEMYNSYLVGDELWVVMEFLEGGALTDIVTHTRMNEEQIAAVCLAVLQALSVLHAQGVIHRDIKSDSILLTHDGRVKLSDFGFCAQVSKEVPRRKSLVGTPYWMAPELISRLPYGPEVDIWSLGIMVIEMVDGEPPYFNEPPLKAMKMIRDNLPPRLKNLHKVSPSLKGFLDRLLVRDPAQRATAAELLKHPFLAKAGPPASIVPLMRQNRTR
Sequence of human CYP4F12, CYP4F12 (gene 66002) (Q9HCS2 whole entry, looked up): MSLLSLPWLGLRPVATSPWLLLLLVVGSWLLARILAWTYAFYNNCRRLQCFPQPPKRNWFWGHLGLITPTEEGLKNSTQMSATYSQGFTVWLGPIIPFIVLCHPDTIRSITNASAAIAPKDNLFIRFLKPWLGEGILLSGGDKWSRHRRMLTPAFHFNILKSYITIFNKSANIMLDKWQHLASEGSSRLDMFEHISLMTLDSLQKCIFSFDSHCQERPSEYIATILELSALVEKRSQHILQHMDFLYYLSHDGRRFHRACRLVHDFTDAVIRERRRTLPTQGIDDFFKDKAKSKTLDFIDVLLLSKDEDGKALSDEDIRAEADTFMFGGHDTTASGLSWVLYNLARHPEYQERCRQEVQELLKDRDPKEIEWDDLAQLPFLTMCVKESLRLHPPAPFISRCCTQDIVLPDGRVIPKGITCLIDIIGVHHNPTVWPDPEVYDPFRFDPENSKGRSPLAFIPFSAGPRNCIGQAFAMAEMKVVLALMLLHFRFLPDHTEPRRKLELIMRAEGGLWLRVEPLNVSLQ

`Cc1nn(C)c(Oc2ccccc2)c1C=NOCc1ccc(C(=O)OC(C)(C)C)cc1`: the compound was classed as inactive in [1], in experiment [2], in [3], in [4] and in experiment [5].

As to `Oc1ccc(Cl)cc1Cc1cc(Cl)ccc1O`, the compound was classed as inactive in experiment [1].

For the compound `CC(C)(c1ccc(O)cc1)c1ccc(O)cc1`, the call in experiment [1], in experiment [8], in [9], in experiment [10], in experiment [11] and in [12] was inactive. The compound was called inactive in [13], in [14], in [15], in experiment [16], in [19] and in experiment [5]. For the same compound, the half-maximal activity concentration (AC50) is 6.12 µM (active) and 7.43 µM (active) in experiment [2]; 4.07 µM (active) in experiment [6]; 7.75 µM (active) and 4.05 µM (active) and 10 µM (active) in experiment [7]; 10 µM (active) in experiment [3]; 7.41 µM (active) in experiment [17]; 12.5 µM (active) [middle of 4 runs] in experiment [18].
